HT1080-NT tox = kills 2HG-producing HT-1080-NT fibrosarcoma cells. HT-1080-NT fibrosarcoma viability, CellTiter-Glo ATP luminescence, 48 h. Potency, µM (titrated, usually from 46.1 µM), inactives show at the highest dose activity, negative = less viability, usual class: cytotoxic. hit rate 1.6% among 360,000. AID 686970;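 note: NT is the 2HG producing partner of a matched IDH1 knockdown line; potency is the fitted concentration of half-maximal effect; 0% = DMSO-treated cells and -100% = media-only wells without cells; nearly all actives have a fitted effect of over 55% in size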
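Read-out is CellTiter-Glo luminescence after 10 minutes at room temperature, following 48 hours' compound treatment of HT-1080-NT cells (750 cells/well, RPMI, 5% FBS, 37 degrees C).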
TDP1 cell noCPT = qHTS for Inhibitors of human tyrosyl-DNA phosphodiesterase 1 (TDP1): qHTS in cells in absence of CPT; AID 686978, 2013; hit rate 15% among 420,000; DT40 Tdp1-/- hTDP1 cells, no CPT, ATP luminescence, 48 h; Potency, µM (doses to about 46.2 µM), inactives show top-dose activity change, negative = growth inhibition, hits mostly inhibitors; note: potency is the fitted concentration of half-maximal effect; nearly all actives have a fitted effect of over 55% in size
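A cellular qHTS used chicken DT40 cells lacking endogenous Tdp1 but carrying stably transfected human TDP1. Compounds were applied without camptothecin, and cell growth kinetics were judged by ATP-dependent luminescence after ≥48 hr.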
HT1080 IDH1KD tx = toxicity to HT-1080 IDH1 knockdown cells (counter line); HT-1080 IDH1 knockdown viability, ATP luminescence, 48 h; Potency, µM (highest dose often 46.1 µM), for inactives: at the highest dose activity, negative = toxicity, hits mostly cytotoxic; hit rate 2% among 360,000; AID 686971;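 note: potency is the fitted concentration of half-maximal effect; 0% = DMSO wells and -100% = cell-free medium wells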
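Knockdown cells (IDH1KD HT-1080) received compounds 2 h after plating at 750 cells/well and were kept 48 h at 37 °C in 5% FBS RPMI. A CellTiter-Glo luminescence read gave % activity for curve fitting.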
IL-1B inflam inh = inflammasome signaling inhibition, IL-1 beta readout; AID 743279; THP-1 LPS/ATP IL-1B secretion, AlphaLISA, 16 h; active compounds read low; hit rate 4.7% among 360,000; activity change, % at 57.5 µM; in the data active = activity change below about -50%; inconclusive = mostly about -30% to -49%
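Secreted IL-1B measured by AlphaLISA bead assay after 16 h compound exposure of THP-1 cells; compounds (final up to 57.5 uM) added 1 h before LPS (250 ng/mL) and ATP (1.25 mM) stimulation; lower signal means less secretion.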
DT40 TDP1 CPT = growth inhibition of DT40 Tdp1-/-;hTDP1 cells with camptothecin (screen for TDP1 inhibitors); hit rate 12% among 420,000; Potency, µM (titrated, usually from 46.2 µM), for inactives: top-dose activity change, negative = growth inhibition, most hits filed as inhibitors; chicken DT40 Tdp1-/-;hTDP1 cells + 20 nM CPT, ATP luminescence, 48 h; AID 686979; note: potency is the fitted concentration of half-maximal effect; nearly all actives have a fitted effect of over 55% in size
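Cell growth measured by CellTiter-Glo luminescence after a minimum 48 h, 37 C compound exposure with 20 nM CPT in Tdp1-knockout DT40 cells stably expressing hTDP1, seeded 400/well; qHTS titration format.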
Starred values were filed as active, the others as inactive. This is a sample that favours compounds with a hit; in the whole collection about 19% have one here. Unless noted, calls come from the whole dose curve; as a rule, active = well fitted curve in the direction sought with a large enough effect; inconclusive = small, poorly fitted or top-dose-only effect, or another doubt; inactive = no such curve, though single readings can be large; an effect the other way counts as inactive or inconclusive. Unless noted, % is set by controls: 0 for no effect and ±100 for the full control effect.

For COc1cccc(CN(C)C(=O)c2cc(S(=O)(=O)N3CCN(c4ccccc4)CC3)ccc2Cl)c1 the results were HT1080-NT tox -1%, TDP1 cell noCPT 16µM*, HT1080 IDH1KD tx -4%, IL-1B inflam inh -14 and DT40 TDP1 CPT 23µM*.
Screening O=C(Nc1ccc(F)c(F)c1)c1cc(S(=O)(=O)NCc2ccc3c(c2)OCO3)ccc1F returned TDP1 cell noCPT -21% and DT40 TDP1 CPT -8%.
CC(C)(C)NC(=O)CN(Cc1ccc2c(c1)OCO2)C(=O)CNS(=O)(=O)c1ccccc1 was read as HT1080-NT tox 5%, TDP1 cell noCPT -13%, HT1080 IDH1KD tx 13%, IL-1B inflam inh 18 and DT40 TDP1 CPT -4%.
Screening CN(c1ccccc1)S(=O)(=O)c1ccc(C(=O)NCc2ccccn2)cc1 returned HT1080-NT tox 0%, TDP1 cell noCPT inconclusive, HT1080 IDH1KD tx 5%, IL-1B inflam inh 0 and DT40 TDP1 CPT inconclusive.
CCn1c(SCC(=O)Nc2oc(C)c3c(C)n[nH]c(=O)c23)nnc1-c1ccco1 was read as HT1080-NT tox 0%, TDP1 cell noCPT -14%, HT1080 IDH1KD tx -14%, IL-1B inflam inh -4 and DT40 TDP1 CPT -22%.
`[O-]/C(=C(\C(=S)Nc1cccc2ccccc12)[n+]1ccccc1)c1ccc(Cl)s1` gave HT1080-NT tox -3%, TDP1 cell noCPT 18µM*, HT1080 IDH1KD tx -7%, IL-1B inflam inh -21 and DT40 TDP1 CPT inconclusive.
Screening COc1ccc(C(=O)N2CCN(c3cccc(Cl)c3)CC2)c(OC)c1 returned HT1080-NT tox 15µM*, TDP1 cell noCPT 12µM*, HT1080 IDH1KD tx inconclusive, IL-1B inflam inh 2 and DT40 TDP1 CPT 16µM*.
`Cc1ccc2nc(N3CCC(C(=O)O)CC3)nc(-c3ccccc3)c2c1` gave HT1080-NT tox -4%, TDP1 cell noCPT -28%, HT1080 IDH1KD tx 3%, IL-1B inflam inh 2 and DT40 TDP1 CPT -20%.
Cc1ccc(C)c(NC(=O)Cc2nc(CCl)cs2)c1 was read as HT1080-NT tox -1%, TDP1 cell noCPT 21µM*, HT1080 IDH1KD tx 9%, IL-1B inflam inh -3 and DT40 TDP1 CPT 26µM*.
`O=C(Cc1nc2ccccc2[nH]1)c1ccc(Br)cc1` gave HT1080-NT tox 0%, TDP1 cell noCPT inconclusive, HT1080 IDH1KD tx -6%, IL-1B inflam inh -60* and DT40 TDP1 CPT inconclusive.
Screening COc1ccccc1Nc1cc(C)nc(Nc2ccccc2OC)n1 returned HT1080-NT tox 1%, TDP1 cell noCPT 23µM*, HT1080 IDH1KD tx 1%, IL-1B inflam inh -14 and DT40 TDP1 CPT 21µM*.
For COc1ccc(C(=O)Nc2nc(-c3nnn(-c4ccc(F)cc4F)c3C)ns2)cc1 the results were TDP1 cell noCPT 13µM* and DT40 TDP1 CPT 15µM*.
COc1ccc(N(C(=O)CCl)C(C(=O)NC2CCCCC2)c2cccnc2)cc1 (centres undefined) was read as HT1080-NT tox 7.3µM*, TDP1 cell noCPT 2.3µM*, HT1080 IDH1KD tx 5.8µM*, IL-1B inflam inh -102* and DT40 TDP1 CPT 3.3µM*.
Screening CN(C)S(=O)(=O)n1cc(/C=C(\NC(=O)c2ccccc2Cl)C(=O)N2CCCC2)c2ccccc21 returned HT1080-NT tox 6%, TDP1 cell noCPT 7%, HT1080 IDH1KD tx 9%, IL-1B inflam inh 6 and DT40 TDP1 CPT -27%.
For CC1C/C(=C/c2cccn2C)C(=O)/C(=C/c2cccn2C)C1 (centres undefined) the results were HT1080-NT tox inconclusive, TDP1 cell noCPT 23µM*, HT1080 IDH1KD tx inconclusive, IL-1B inflam inh -17 and DT40 TDP1 CPT 23µM*.
For COc1ccc(NC(=O)c2sc3nc(-c4cc5ccc(OC)cc5oc4=O)[nH]c(=O)c3c2C)cc1 the results were TDP1 cell noCPT -14% and DT40 TDP1 CPT -12%.
COC(=O)c1ccc(Cl)c(NC(=O)CN(c2ccc(OC)cc2)S(=O)(=O)c2ccccc2)c1 was read as HT1080-NT tox 1%, TDP1 cell noCPT inconclusive, HT1080 IDH1KD tx 5%, IL-1B inflam inh 11 and DT40 TDP1 CPT inconclusive.
For O=C(Nc1cccc(C(F)(F)F)c1)c1noc2c1CCc1ccccc1-2 the results were TDP1 cell noCPT inconclusive and DT40 TDP1 CPT 10µM*.
`O=C(NCc1ccncc1)c1cnn(-c2nccc(-c3cc4ccccc4o3)n2)c1C1CC1` gave TDP1 cell noCPT -28% and DT40 TDP1 CPT inconclusive.
`Cc1noc(C)c1C(=O)N1CCC[C@@]2(CCN(Cc3cc(C(F)(F)F)cc(C(F)(F)F)c3)C2)C1` gave TDP1 cell noCPT inconclusive and DT40 TDP1 CPT -8%.
For C[C@H]1CN([C@@H](C)CO)C(=O)c2cc(C3=CCCC3)cnc2O[C@@H]1CN(C)C(=O)c1ccncc1 the results were HT1080-NT tox -10%, TDP1 cell noCPT -22%, HT1080 IDH1KD tx -4%, IL-1B inflam inh 9 and DT40 TDP1 CPT -15%.
`Cc1ccc(NC(=O)C(=O)NCC(c2cccnc2)N2CCN(Cc3ccccc3)CC2)cc1F` (centres undefined) gave TDP1 cell noCPT 5.8µM* and DT40 TDP1 CPT 7.3µM*.
Screening Cc1cccn2c(=O)c3cc(C(=O)NCc4ccco4)c(=N)n(C4CCCCC4)c3nc12 returned HT1080-NT tox inconclusive, TDP1 cell noCPT inconclusive, HT1080 IDH1KD tx inconclusive, IL-1B inflam inh -98* and DT40 TDP1 CPT inconclusive.
For Cn1cc(-c2nc3cnc(Oc4ccccc4)nc3n(CCC#N)c2=O)c2ccccc21 the results were TDP1 cell noCPT 9% and DT40 TDP1 CPT 12%.
COc1ccc(C(=O)COc2ccccc2C(=O)Nc2ccccc2)cc1 was read as HT1080-NT tox -1%, TDP1 cell noCPT 18µM*, HT1080 IDH1KD tx -7%, IL-1B inflam inh 84 and DT40 TDP1 CPT 12µM*.
`COc1ccc(S(=O)(=O)N2CCN(C(=O)Nc3ccccc3OC)CC2)cc1` gave HT1080-NT tox 3%, TDP1 cell noCPT 5%, HT1080 IDH1KD tx 10%, IL-1B inflam inh 6 and DT40 TDP1 CPT -18%.
Cc1ncoc1C(=O)N1CCCC(C(=O)c2ccc(-c3ccccc3)cc2)C1 (centres undefined) was read as HT1080-NT tox -1%, TDP1 cell noCPT 23µM*, HT1080 IDH1KD tx -17%, IL-1B inflam inh 0 and DT40 TDP1 CPT 18µM*.
`CCOc1ccccc1NC(=O)Cn1nnc(C(=O)NCc2ccco2)c1N` gave HT1080-NT tox inconclusive, TDP1 cell noCPT 0.023µM*, HT1080 IDH1KD tx 0.041µM*, IL-1B inflam inh 22 and DT40 TDP1 CPT 0.0092µM*.

Screens (PubChem)
